TDP1 cell CPT – qHTS for Inhibitors of human tyrosyl-DNA phosphodiesterase 1 (TDP1): qHTS in cells in presence of CPT. chicken DT40 Tdp1-/-;hTDP1 cells + 20 nM CPT, ATP luminescence, 48 h. Potency, µM (highest dose often 46.2 µM), inactives show at the top dose activity change, negative = growth inhibition, most hits filed as inhibitors. 420,000 tested, 12% active; note: potency is the fitted concentration of half-maximal effect; nearly all actives have a fitted effect of over 55% in size
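Cell growth measured by CellTiter-Glo luminescence after a minimum 48 h, 37 C compound exposure with 20 nM CPT in Tdp1-knockout DT40 cells stably expressing hTDP1, seeded 400/well; qHTS titration format.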
IL-1B inflam inh – qHTS for Inhibitors of Inflammasome Signaling: IL-1-beta AlphaLISA Primary Screen. THP-1 LPS/ATP IL-1B secretion, AlphaLISA, 16 h; hits give low values. activity change, % at 57.5 µM. 360,000 tested, 4.7% active; in the data active = activity change below about -50%; inconclusive = mostly about -30% to -49%
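Secreted IL-1B measured by AlphaLISA bead assay after 16 h compound exposure of THP-1 cells; compounds (final up to 57.5 uM) added 1 h before LPS (250 ng/mL) and ATP (1.25 mM) stimulation; lower signal means less secretion.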
CtBP-E1A inh – qHTS Assay for Inhibitors of the CtBP/E1A Interaction; CtBP / adenovirus E1A interaction (AlphaScreen); AlphaScreen GST-E1A/His-CtBP binding, 1536-well; hits give low values; activity change, % (test concentration not listed); 340,000 tested, 0.49% active; AID 651724, 2012; in the data active = activity change below about -65%; inconclusive = mostly about -30% to -63%
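GST-E1A and His-tagged CtBP (125 nM each as 5X stock) were preincubated with pin-transferred compound for 2 h at 37 °C in the dark, then glutathione donor and nickel acceptor beads were added for 1 h before AlphaScreen reading.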
DT40 TDP1 no CPT – qHTS for Inhibitors of human tyrosyl-DNA phosphodiesterase 1 (TDP1): qHTS in cells in absence of CPT; 420,000 tested, 15% active; AID 686978, 2013; DT40 Tdp1-/- hTDP1 cells, no CPT, ATP luminescence, 48 h; Potency, µM (top dose mostly 46.2 µM), for the others: top-dose activity change, negative = growth inhibition, hits mostly inhibitors; note: potency is the fitted concentration of half-maximal effect; nearly all actives have a fitted effect of over 55% in size
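Compound effects on proliferation are scored in DT40 Tdp1-/-;hTDP1 cells in the absence of CPT. ATP levels (CellTiter-Glo luminescence) are recorded after a ≥48 hr, 37 °C incubation.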
TDP1 inh – qHTS Assay for Inhibitors of Tyrosyl-DNA Phosphodiesterase (TDP1) | 350,000 tested, 0.28% active | recombinant TDP1, AlphaScreen DNA substrate cleavage | Potency, µM (top dose mostly 130 µM), inactives show at the top dose activity change, negative = inhibition, usual class: inhibitors | Tyrosyl-DNA phosphodiesterase 1 (Homo sapiens), Q9NUW8 | AID 485290, 2010; note: potency is the fitted concentration of half-maximal effect; nearly all actives have a fitted effect of over 40% in size
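E. coli-derived human Tdp1, 1 nM final. Cpd preinc 15 min RT; substrate 15 nM final, 5 min RT; AS bead mix 10 ug/ml final, 10 min RT. Signal loss = tyrosine-FITC cleavage. No-enzyme wells = max signal.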
Six1-Eya2 blk – qHTS Assay for Inhibitors of the Six1/Eya2 Interaction; Homeobox protein SIX1 (Homo sapiens) + Protein phosphatase EYA2 (Homo sapiens), …; AlphaScreen GST-Six1/His-Eya2 binding, biochemical; hits give low values; activity change, % (test concentration not listed); 360,000 tested, 0.56% active; AID 651725, 2012; in the data active = activity change below about -65%; inconclusive = mostly about -30% to -63%
Target sequence (O00167 whole entry, looked up): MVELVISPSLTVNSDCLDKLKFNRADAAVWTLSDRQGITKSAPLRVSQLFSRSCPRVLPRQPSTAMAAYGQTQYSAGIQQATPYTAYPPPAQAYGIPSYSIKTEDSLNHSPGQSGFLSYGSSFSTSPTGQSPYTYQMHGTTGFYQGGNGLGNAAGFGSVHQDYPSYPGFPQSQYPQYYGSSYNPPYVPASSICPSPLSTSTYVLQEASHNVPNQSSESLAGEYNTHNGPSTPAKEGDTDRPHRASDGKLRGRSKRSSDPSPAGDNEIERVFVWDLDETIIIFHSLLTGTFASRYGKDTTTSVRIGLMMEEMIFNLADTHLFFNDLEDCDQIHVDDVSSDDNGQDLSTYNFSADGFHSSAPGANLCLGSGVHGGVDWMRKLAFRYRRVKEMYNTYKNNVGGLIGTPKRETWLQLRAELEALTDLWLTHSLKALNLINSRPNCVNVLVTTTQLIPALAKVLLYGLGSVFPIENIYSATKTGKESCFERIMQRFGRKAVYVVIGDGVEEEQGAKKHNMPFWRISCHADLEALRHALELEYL
Target sequence (Q15475 whole entry, looked up): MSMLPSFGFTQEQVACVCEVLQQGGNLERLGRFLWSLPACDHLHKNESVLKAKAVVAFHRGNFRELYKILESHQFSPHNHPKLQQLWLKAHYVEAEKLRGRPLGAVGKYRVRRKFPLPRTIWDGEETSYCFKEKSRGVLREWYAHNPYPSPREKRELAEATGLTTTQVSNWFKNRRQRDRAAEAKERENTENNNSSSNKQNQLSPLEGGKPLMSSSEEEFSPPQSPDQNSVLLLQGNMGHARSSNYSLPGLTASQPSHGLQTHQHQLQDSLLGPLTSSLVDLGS
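GST-Six1 + His-Eya2 (5X stock: 250/500 nM); Tris pH 8.0, 300 mM NaCl, 0.05% BSA, 0.02% Tween 20; GSH donor/Ni acceptor beads; 1 h 37 °C dark; AlphaScreen readout.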
* marks the source's active call; other numbers are inactive results; ? = inconclusive; . = no result shown. Only some compounds are listed: those with a hit (about 18% of all), similar ones and a draw of the others. Unless noted, calls come from the whole dose curve; as a rule, active = well fitted curve in the direction sought with a large enough effect; inconclusive = small, poorly fitted or top-dose-only effect, or another doubt; inactive = no such curve, though single readings can be large; an effect the other way counts as inactive or inconclusive. % is set by controls: 0 for no effect and ±100 for the full control effect.

SMILES	TDP1 cell CPT	IL-1B inflam inh	CtBP-E1A inh	DT40 TDP1 no CPT	TDP1 inh	Six1-Eya2 blk
COc1ccccc1NC(=O)Cn1nnc(-c2ccccc2NC(=O)c2cccs2)n1	?	-15.6	5.2	20.6µM*	4.1%	1.4
CC(NC(=O)c1ccc(CS(C)(=O)=O)cc1)C1CC2CCC1C2 (stereo unspecified)	-6.0%	5.6	6.7	-14.1%	7.1%	-3.8
Cc1ccc(S(=O)(=O)/N=C2/NC(=O)/C(=C/c3cccnc3)S2)cc1	?	-3.4	-2.8	29.1µM*	5.0%	-6.4
COc1ccc(-c2noc(N3CCC(C(=O)N4CCN(c5ccccc5F)CC4)CC3)n2)cc1	?	.	.	5.17µM*	3.9%	.
O=C(CCN1C(=O)C2CCCCC2C1=O)Nc1nc(-c2ccc(F)c(F)c2)cs1 (stereo unspecified)	?	?	-24.5	18.4µM*	1.2%	-17.9
Cc1nn(C)c(Cl)c1CN1CCCC(C(=O)Nc2ccc(-c3cscn3)cc2)C1 (stereo unspecified)	16.4µM*	-69.0*	-17.3	?	4.0%	-14.3
C/C(CC(=O)Nc1cccc(Cl)c1C)=N\NC(=O)Cc1csc(N)n1	7.2%	-0.9	1.9	16.5%	7.1%	-3.7
N#Cc1c(Cl)nc(N/N=C/c2ccccc2)c(Cl)c1Cl	9.1%	-17.8	2.5	0.1%	0.0%	7.6
CCN(CC)C(=O)C(C)N(C#N)c1nc(Cl)nc(N(C)C)n1 (stereo unspecified)	3.3%	-98.0*	-11.0	10.3%	0.0%	-0.5
Cc1nc(S/C(=C/c2ccc(-c3ccc(C(=O)O)cc3)o2)C(=O)O)n[nH]1	-3.4%	10.0	-0.4	1.6%	3.98µM*	-27.4
CC1CCCCN1S(=O)(=O)c1ccc(S(=O)(=O)N2CCN(c3ccccc3)CC2)cc1 (stereo unspecified)	?	4.6	-0.1	?	0.0%	-0.5
O=C(NNC(=S)Nc1ccccc1)c1ccc2ncccc2c1	-0.2%	-10.6	24.2	-24.4%	4.7%	17.5
C=CCn1c(COc2ccccc2)nnc1SCC(=O)N/N=C/c1cc(Cl)ccc1O	?	46.7	?	?	9.2%	?
COC(=O)c1c(-c2ccc(Cl)cc2)noc1N1CCN(c2ccc(F)cc2)CC1	20.6µM*	.	.	20.6µM*	5.4%	.
Cn1c(SCc2ccccc2)nnc1-c1ccc2nonc2c1	-5.2%	-1.6	0.0	-17.3%	5.5%	1.5
Cc1onc(-c2ccccc2)c1C(=O)N1CCN(c2ccc([N+](=O)[O-])cc2)CC1	?	-2.3	1.5	20.6µM*	.	-0.3
CCCNC(=O)C1(C)CCCN(C(=O)c2cc(F)cc(F)c2)C1 (stereo unspecified)	5.8%	21.5	12.9	-14.7%	.	7.2
CCCN(CC(=O)Nc1ccc(F)c(F)c1F)C(=O)c1cc([N+](=O)[O-])ccc1N1CCOCC1	?	-11.4	-2.5	?	5.7%	0.1
Cc1cc(C)c(S(=O)(=O)N2CCN(c3ccc([N+](=O)[O-])c(-n4nc(C)cc4C)c3)CC2)c(C)c1	25.9µM*	-3.8	-27.0	20.6µM*	8.3%	-21.8
Oc1ccc(C=Nc2ccc3ncccc3c2)c(O)c1	.	.	.	.	9.9%	.
Cn1c(=O)oc2cc(S(=O)(=O)Nc3cccc(F)c3)ccc21	-12.8%	2.9	-8.8	-0.6%	-2.6%	-0.8
Cc1ccc(SCCC(=O)Nc2ccccc2Br)cc1	7.4%	12.7	.	-8.6%	3.0%	5.4
COC(=O)c1ccc(N2C(c3cc(OC)cc(OC)c3)=Cc3ccc(OC)cc3C2CC(=O)c2ccco2)cc1 (stereo unspecified)	?	-8.4	-29.5	?	.	-9.4
COc1ccc(OC)c(NC(=O)c2ccc(-c3csc(C)n3)cc2)c1	?	-0.6	-6.0	?	.	-9.3
Cc1c(-c2ccc(/C=N/NC(=O)C(=O)Nc3ccccc3F)o2)cccc1[N+](=O)[O-]	1.7%	5.0	.	-18.1%	-2.6%	2.0
SMILES	TDP1 cell CPT	IL-1B inflam inh	CtBP-E1A inh	DT40 TDP1 no CPT	TDP1 inh	Six1-Eya2 blk
COC(=O)NC(=C(Cl)Cl)S(=O)(=O)c1ccccc1	6.51µM*	-118.2*	-2.0	10.3µM*	3.1%	-4.7
O=C(CSc1nnc2scc(-c3ccccc3)n12)Nc1nsc(-c2ccccc2)n1	14.6µM*	?	2.1	23.1µM*	5.2%	-10.4
COc1ccc(CCNC(=O)c2ccc(-c3cccc([N+](=O)[O-])c3)o2)cc1OC	?	-28.9	-13.7	20.6µM*	0.0%	?
C[C@H](c1ccccc1)N1C[C@@H](COCc2ccccc2)Oc2cc(N3CC[C@@H](O)C3)ccc2S1(=O)=O	20.6µM*	12.2	-8.6	23.1µM*	.	-2.4
Cc1cc(NC(=O)/C=C/c2ccccc2)no1	-25.2%	-9.0	14.5	-14.5%	2.2%	4.7
CCC(C)(C)NC(=O)C1CCN(S(=O)(=O)c2ccc3c(c2)CCCN3C(C)=O)CC1	2.5%	.	.	-0.2%	-4.4%	.
CCOC(=O)N/N=C/c1c(C)nn(-c2ccccc2Cl)c1Cl	?	-9.3	-2.2	?	2.8%	4.7
CCOC(=O)C1CCN(Cc2ccc(F)c(Br)c2)CC1	-26.1%	7.1	8.3	0.7%	-2.1%	4.7
Cc1cc(N2CCN(C)CC2)nc2ccc(NC(=S)N3CCCCCC3)cc12	-4.0%	-5.2	.	-29.8%	8.1%	-0.4
CCOC(=O)c1cnc2c(-c3cccc(Br)c3)cnn2c1C	-21.7%	8.5	6.1	-5.1%	2.7%	19.4
Brc1cccc(CNc2nc3ccccc3n2CCN2CCCCC2)c1	?	-29.7	-11.8	?	7.1%	-14.9
COc1ccc(-c2sc3ccccc3c2-c2cc(OC)ccc2C=O)cc1	?	78.1	-14.2	20.6µM*	.	-8.6

From PubChem
